# According to PubChem BioAssay (NCI):
# Several values for one entry are separate records, joined by “and”; a condition that tells them apart may be missing. Equal entries are not always repeated. The panel holds about 79,000 compounds, 15% with a hit somewhere; the sample as a whole holds those more often. Values without a mark were called inactive. Activity calls are given as the source filed them. Rule as the data show it: active = growth inhibition above about 70%; inactive = the rest.
# Test: NCI Yeast Anticancer Drug Screen. Data for the sgs1 mgt1 strain (AID 161);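 also: 0% = growth of cultures given vehicle only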
# Conditions: S. cerevisiae sgs1 mgt1 strain, at 50.0 µM, active compounds read high
# Outline: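 Test agents were incubated with a DNA-repair-mutant yeast strain. Growth was then read and compared against vehicle-treated controls.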
row,SMILES,growth inhibition
1,ClCCN(CCCl)c1ccc(C2=Nc3cccc4cccc(c34)N2)cc1,6.75%
2,COc1cc(Cl)c(OP(=O)(OC)OC)cc1Cl,12.3%
3,c1ccc(CC[n+]2cccc3ccccc32)cc1,3.95%
4,CCC1(C(C)c2ccccc2)C(=O)NC(=O)NC1=O (stereo not given),1.8%
5,CCCCCCOC(=O)c1ccccc1C(=O)OCCCCCC,-27.9%
6,S=C=Nc1ccccn1,22.1%
7,O=C(CF)[O][Sb]([O]C(=O)CF)([c]1ccccc1)([c]1ccccc1)[c]1ccccc1,23.8%
8,O=C1C=C2c3ccccc3CC(C(=O)O)C2CC1 (stereo not given),-3.45%
9,Cc1ccc(NC2=NCCS2)cc1Cl,12.1%
10,Nc1ccc([As](O)O)c(C(=O)O)c1,-27.9%
11,CC(=O)OCC12CCC(C)=CC1OC1C(N(C)C)C(O)C2(C)C12CO2 (stereo not given),16.5%
12,O=NNc1ccc(Br)cn1,5.7%
13,COc1ccc2c3c1O[C@H]1C(Br)C=C[C@H]4[C@@H](C2)N(C)CC[C@]314 (stereo not given in full),7.15%
14,N=C(N)SCc1ccc(Cl)c(Cl)c1 (tested in a mixture with another compound),-3.55%
15,C=CC[As](=O)(O)c1ccccc1Cl,99.5% (active)
16,CN(C)S(=O)(=O)N(SC(F)(Cl)Cl)c1ccccc1,99.4% (active)
17,O=NNc1cnccn1,-37.5% and -16.6%
18,CCC[CH2][Sn]1([CH2]CCC)[O]C(=O)CN=C(C)c2ccccc2[O]1,4%
19,O=C(NCCc1ccc([N+](=O)[O-])cc1)c1ccc(S(=O)(=O)F)cc1,6.5%
20,CCN(CC)C(=S)SCc1ccccc1OC(=O)NC,7.2%

row,SMILES,growth inhibition
1,C[C@]12Cc3sc(N)nc3C[C@@H]1CC[C@@H]1[C@@H]2CC[C@@]2(C)[C@H]1CC[C@]2(C)O,11%
2,COc1cc(N=Nc2cccc(C(=O)O)c2)ccc1N(CCCl)CCCl,-30.9%
3,CC1(CCl)COP(=O)(NN)OC1 (stereo not given),-3.85%
4,O=C(c1ccc([N+](=O)[O-])cc1)C1NC1c1ccccc1 (stereo not given),24%
5,O=C([O-])C(F)(F)C(F)(F)F.[C-]#[O+].[C-]#[O+].[C-]#[O+].[C-]#[O+].[C-]#[O+].[Mn],3.65%
6,CCCCC1(C(C)C)C(=O)NC(=O)N(C)C1=O (stereo not given),5.15%
7,O=C(O)CN(CCN(CC(=O)O)CC(=O)O)CC(=O)O.[Cl][Pd][Cl],48.2%
8,O=C(COc1ccc(Cl)c(Cl)c1)Nc1ccc[n+](Cc2ccc(S(=O)(=O)F)cc2Cl)c1,17.6%
9,[C-]#[O+].[C-]#[O+].[Ni].c1ccc([PH+](CC[PH+](c2ccccc2)c2ccccc2)CC[PH+](c2ccccc2)c2ccccc2)cc1,-22.4%
10,CCOP(=O)(OCC)/C(C#N)=C(\C)c1ccco1,-15.3%
11,Cc1cc2[nH]c3c(C#N)c(OC(=O)N(C)C)c(C)c(=O)n3c2cc1C,31.6%
12,CC(=O)[O][Pb]([CH3])([CH3])[CH3],-12.4%
13,O=C(N1CCCC1)C1(c2cccc(Cl)c2)CCNCC1,-16.2%
14,CC1=CC(C(=O)O)P(C)(=O)C1 (stereo not given),-12.3%
15,O=C(c1ccccc1)C1C(C(=O)c2ccccc2)N1Cc1ccccc1 (stereo not given),3.8% and -9.95%
16,O=S1(=O)c2ccccc2-c2ccccc21,-13.8%
17,CC(=O)CC1(OC(=O)C2C(C=C(C)C)C2(C)C)C(=O)Nc2ccccc21 (stereo not given),18.6%
18,CC1(C)N=C(N)N=C(N)N1c1ccc(CCc2cccc(Cl)c2S(=O)(=O)F)c(Cl)c1,99.7% (active)
19,CN(C)P(N)(=S)N(C)C,-1.3%
20,CC(C)CCON=C(N)N,-13.7%

# Test: NCI Yeast Anticancer Drug Screen. Data for the cln2 rad14 strain (AID 165);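 also: 0% = growth equal to vehicle treated cultures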
# Conditions: S. cerevisiae cln2 rad14 strain, at 50.0 µM, active compounds read high
# Outline: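 The screen exposed genetically defined yeast (cln2 rad14) to test compounds and scored growth inhibition relative to vehicle-treated controls.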
row,SMILES,growth inhibition
1,ClCCN(CCCl)c1ccc(C2=Nc3cccc4cccc(c34)N2)cc1,-0.25%
2,COc1cc(Cl)c(OP(=O)(OC)OC)cc1Cl,-1.9%
3,c1ccc(CC[n+]2cccc3ccccc32)cc1,-26.3%
4,CCC1(C(C)c2ccccc2)C(=O)NC(=O)NC1=O (stereo not given),46.1%
5,CCCCCCOC(=O)c1ccccc1C(=O)OCCCCCC,-12.5%
6,S=C=Nc1ccccn1,7.8%
7,O=C(CF)[O][Sb]([O]C(=O)CF)([c]1ccccc1)([c]1ccccc1)[c]1ccccc1,-18.6%
8,O=C1C=C2c3ccccc3CC(C(=O)O)C2CC1 (stereo not given),-22.9%
9,Cc1ccc(NC2=NCCS2)cc1Cl,10.8%
10,Nc1ccc([As](O)O)c(C(=O)O)c1,-2.35%
11,CC(=O)OCC12CCC(C)=CC1OC1C(N(C)C)C(O)C2(C)C12CO2 (stereo not given),39.1%
12,O=NNc1ccc(Br)cn1,-0.85%
13,COc1ccc2c3c1O[C@H]1C(Br)C=C[C@H]4[C@@H](C2)N(C)CC[C@]314 (stereo not given in full),-22.6%
14,N=C(N)SCc1ccc(Cl)c(Cl)c1 (tested in a mixture with another compound),-6.1%
15,C=CC[As](=O)(O)c1ccccc1Cl,84.2% (active)
16,CN(C)S(=O)(=O)N(SC(F)(Cl)Cl)c1ccccc1,98.8% (active)
17,O=NNc1cnccn1,-3.8% and 4.05%
18,CCC[CH2][Sn]1([CH2]CCC)[O]C(=O)CN=C(C)c2ccccc2[O]1,45.5%
19,O=C(NCCc1ccc([N+](=O)[O-])cc1)c1ccc(S(=O)(=O)F)cc1,3%
20,CCN(CC)C(=S)SCc1ccccc1OC(=O)NC,-43.5%

row,SMILES,growth inhibition
1,C[C@]12Cc3sc(N)nc3C[C@@H]1CC[C@@H]1[C@@H]2CC[C@@]2(C)[C@H]1CC[C@]2(C)O,-32%
2,COc1cc(N=Nc2cccc(C(=O)O)c2)ccc1N(CCCl)CCCl,17.7%
3,CC1(CCl)COP(=O)(NN)OC1 (stereo not given),-28.7%
4,O=C(c1ccc([N+](=O)[O-])cc1)C1NC1c1ccccc1 (stereo not given),-2.65%
5,O=C([O-])C(F)(F)C(F)(F)F.[C-]#[O+].[C-]#[O+].[C-]#[O+].[C-]#[O+].[C-]#[O+].[Mn],0%
6,CCCCC1(C(C)C)C(=O)NC(=O)N(C)C1=O (stereo not given),-12.7%
7,O=C(O)CN(CCN(CC(=O)O)CC(=O)O)CC(=O)O.[Cl][Pd][Cl],21.7%
8,O=C(COc1ccc(Cl)c(Cl)c1)Nc1ccc[n+](Cc2ccc(S(=O)(=O)F)cc2Cl)c1,58.2%
9,[C-]#[O+].[C-]#[O+].[Ni].c1ccc([PH+](CC[PH+](c2ccccc2)c2ccccc2)CC[PH+](c2ccccc2)c2ccccc2)cc1,3.75%
10,CCOP(=O)(OCC)/C(C#N)=C(\C)c1ccco1,-18.4%
11,Cc1cc2[nH]c3c(C#N)c(OC(=O)N(C)C)c(C)c(=O)n3c2cc1C,17.1%
12,CC(=O)[O][Pb]([CH3])([CH3])[CH3],6.7%
13,O=C(N1CCCC1)C1(c2cccc(Cl)c2)CCNCC1,0.25%
14,CC1=CC(C(=O)O)P(C)(=O)C1 (stereo not given),-11.6%
15,O=C(c1ccccc1)C1C(C(=O)c2ccccc2)N1Cc1ccccc1 (stereo not given),2.8% and -1.2%
16,O=S1(=O)c2ccccc2-c2ccccc21,-3.5%
17,CC(=O)CC1(OC(=O)C2C(C=C(C)C)C2(C)C)C(=O)Nc2ccccc21 (stereo not given),8.85%
18,CC1(C)N=C(N)N=C(N)N1c1ccc(CCc2cccc(Cl)c2S(=O)(=O)F)c(Cl)c1,99.3% (active)
19,CN(C)P(N)(=S)N(C)C,-15.8%
20,CC(C)CCON=C(N)N,-40%
